Assay in all cases: Cytotoxic Profiling of Annotated Libraries Using Quantitative High-Throughput Screening (AID 1296008); also: nearly all actives have a fitted effect of over 60% in size
Common to all, as to settings: Five cell lines viability, CellTiter-Glo ATP luminescence, 48-72 h; max response: active compounds read low

For assay [1], the system named is CRL-7250. In short, it runs like this: (§1)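 Cells exposed to compounds for 48 or 72 hr at 37 degrees Celsius. Viability read as ATP-coupled luminescence with CellTiter-Glo after 10 min at room temperature.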
Assay [2] has as its system HEK293. In short, it runs like this:
as §1

Assay [3] concerns HaCat. In short, it runs like this: as §1
In assay [4] the test system is KB-3-1. Summed up: as §1
Assay [5] has as its system NIH3T3. Summed up: as §1

Inconclusive results are not listed. Values without a mark were called inactive. Active and inactive are the calls of the source. Calls follow the shape of the dose curve; as a rule, active = well fitted inhibition curve with a large enough effect; inconclusive = small, poorly fitted or top-dose-only effect; inactive = flat fitted curve, though single readings scatter.
% is scaled to controls: 0 for no effect and ±100 for the full control effect; potency is read from the fitted curve at half-maximal effect.

In the case of `CC(C)=CCC(O)/C(C)=C/CO[C@@H]1O[C@H](CO)[C@@H](O)[C@H](O)[C@H]1O` (stereo not given in full), the outcome in assay [1] and in assay [4] was inactive. The max response was -0.719% in assay [2], -6.63% in assay [3] and 0.203% in assay [5].

Consider `CC(C)=CCC/C(C)=C/CO[C@@H]1O[C@H](CO)[C@@H](O)[C@H](O)[C@H]1O`, for which the values for the max response in assay [1], in assay [2] and in assay [5] were -5.48%, 1.41% and -9.17%, respectively. Further, the molecule was classed as inactive in assay [3] and in assay [4].

As for `CN(C)C1CCN(C(=O)c2ccc(NC(=O)Nc3ccc(-c4nc(N5CCOCC5)nc(N5CCOCC5)n4)cc3)cc2)CC1`, the Potency in assay [1] is 16.4 nM (active); in assay [2], 51.7 nM (active); in assay [3] it was 116 nM (active); in assay [4], 58 nM (active); in assay [5], 130 nM (active).

With `C/C1=C\[C@H]2OC(=O)[C@@H](C)[C@@H]2CC/C(C(=O)O)=C/CC1`, the max response in assay [1] was -1.29%; in assay [2], -16.7%; in assay [3], -0.286%; in assay [4], -0.178%; in assay [5] it was -2.73%.

`COC1C(=O)CCC2(CO2)C1(O)C1(C)OC1CC=C(C)C` (stereo not given): the max response in assay [1] was -21.3%; in assay [2] it was -34.7%; in assay [3] it was -2.7%; in assay [4], 6.79%; in assay [5], -14.1%.

For the molecule `O=C(Nc1ccccc1)N1CCN(Cc2ccc3ccccc3n2)CC1`, the result in assay [1] was inactive. The max response in assay [2] was -11%; in assay [3] it was -4.72%; in assay [4], -4.71%; in assay [5], 1.66%.

Regarding `OC[C@H]1O[C@@H](OC[C@H]2O[C@@H](OC/C=C/c3ccccc3)[C@H](O)[C@@H](O)[C@@H]2O)[C@@H](O)[C@@H]1O`, the max response is 0.699% in assay [1], 4.4% in assay [2], -0.518% in assay [3] and 2.42% in assay [5]. In assay [4], the result was inactive.

In the case of `COc1cc(C(=O)NC2CCN(C)CC2)ccc1Nc1ncc2c(n1)N(C1CCCC1)CC(F)(F)C(=O)N2C`, the Potency in assay [1] is 2310 nM (active); in assay [2] it was 14.6 nM (active); in assay [3], 116 nM (active); in assay [4], 5.8 nM (active); in assay [5] it was 2060 nM (active).

With `COC(=O)C1=C2Nc3ccccc3C23CCN2CCCC(C(C)O)(C1)C23` (stereo not given), in assay [1], the molecule was called inactive. Further, the max response was -3.43% in assay [2], -21.7% in assay [3], 6.23% in assay [4] and 1.02% in assay [5].

In the case of `CCOC(=O)c1cc(C#N)c(N2CCC(C(=O)NS(=O)(=O)Cc3ccccc3)CC2)nc1C`, the molecule was classed as inactive in assay [1] and in assay [4]. Further, the max response in assay [2] was -0.212%; in assay [3], 2.62%; in assay [5], 4.98%.

On to `OC[C@H]1O[C@@H](O[C@H]2[C@H](OCCc3ccccc3)O[C@H](CO)[C@@H](O)[C@@H]2O)[C@H](O)[C@@H](O)[C@@H]1O`, for which the molecule was called inactive in assay [1]. Also, the max response was -0.444% in assay [2], -12% in assay [3], 5.74% in assay [4] and -1.68% in assay [5].

Regarding `C=C1CC[C@H]2[C@@](C)(CCC(O)[C@@]2(C)CO)[C@@H]1CCC1=CCOC1=O` (stereo not given in full), the max response in assay [1] was 0.497%; in assay [2] it was 3.62%; in assay [3], -3.43%; in assay [4], -26.3%; in assay [5] it was -1.37%.

With `CC1=CC(=O)C2C(C)(C)CCC[C@]2(C)[C@H]1CO` (stereo not given in full), the max response in assay [1] was -14.4%; in assay [2], 1.55%; in assay [3] it was -11.3%; in assay [4], 2.57%; in assay [5], 2%.

On to `O=C(NCC(O)CO)c1ccncc1Nc1ccc(I)cc1F` (stereo not given), for which the Potency in assay [1] was 6510 nM (active); in assay [3] it was 18400 nM (active); in assay [5], 7310 nM (active). The max response in assay [2] is -15.9%. The molecule was called inactive in assay [4].

On to `C[C@@H](O)[C@H](NC(=O)c1ccc(C#Cc2ccc(CN3CCOCC3)cc2)cc1)C(=O)NO`, for which the max response in assay [1] was -14.3%; in assay [2] it was -16.7%; in assay [3] it was -21.7%; in assay [5] it was 3.18%. In assay [4], the result was inactive.

For the molecule `CC1(C)CCC2(C(=O)OC3OCC(O)C(O)C3O)CCC3(C)C(=CCC4C5(C)CC(O)C(OC6OC(COC7OCC(O)C(O)C7O)C(O)C(O)C6O)C(C)(C)C5CCC43C)C2C1` (stereo not given), the max response in assay [1] is 1.81%; in assay [2], -7.77%; in assay [3], 2.92%; in assay [5] it was -1.51%. In addition, the molecule was classed as inactive in assay [4].

For the molecule `CC(=O)OC1C(OC(=O)c2ccccc2)C2C(C)(C)CC(=O)CC2(C)C23CCC(C)(C2)C(O)CC13` (stereo not given), the max response was -5.07% in assay [1]; -15.7% in assay [2]; 1.97% in assay [3]; -13.9% in assay [4]; -5.55% in assay [5].
